Bioassay records: PubChem, several laboratories
Hits are enriched below; roughly 5.4% of the tested compounds scored in any of these assays.
GASC-1 inh = inhibitors of human GASC-1 (JMJD2C) demethylase. Q9H3R0. GST-JMJD2C(1-420) H3K9me3 demethylation, DELFIA europium. inhibition, % at 2.35 µM. actives 0.069% (n = 330,000);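 active = more than half of a compound's replicate wells show inhibition beyond 50%, single wells judged on their own value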;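 note: signal counts dimethyl H3K9 product captured on neutravidin plate; 0% = median of DMSO wells and 100% = 0.3 times that DMSO median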
ALR H2O2 inh = blocks human ALR sulfhydryl oxidase activity; purified ALR, DTT oxidation, H2O2 HRP-luminol luminescence; inhibition, % (concentration not given with the values); actives 3.8% (n = 290,000); AID 485317;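 active = mean replicate inhibition above about 79%, with every replicate also reaching it, limit read from the data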
Target sequence (P55789 whole entry, looked up): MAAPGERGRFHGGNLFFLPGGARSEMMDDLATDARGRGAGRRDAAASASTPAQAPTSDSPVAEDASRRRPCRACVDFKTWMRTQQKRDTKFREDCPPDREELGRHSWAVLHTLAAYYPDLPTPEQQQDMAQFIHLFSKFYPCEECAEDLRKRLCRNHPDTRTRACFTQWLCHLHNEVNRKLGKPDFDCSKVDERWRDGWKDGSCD
Granule exo inh = lytic granule exocytosis inhibition; TALL-104 LAMP-1 surface exposure, flow cytometry; cells stimulated with thapsigargin and PMA; inhibition, % at 10 µM; actives 0.66% (n = 360,000); AID 651702;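 active = inhibition above about 55%, limit read from the data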
beta cell repl = induces beta-cell replication in MIN6 cells. MIN6 cells proliferation, ATPlite luminescence, 48 h; cells starved in 0.2% serum; 100% = growth in 10% serum. proliferation, % at 10 µM. actives 0.29% (n = 330,000). AID 2380;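 active = compounds whose signal lies at least 3.5 SD above the mean of all wells on their plate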;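 note: 0% = DMSO-treated cells in low-serum medium and 100% = 10% serum control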
SMARCA2 act = activators of SMARCA2 function | MG213 cells, MMTV-luciferase reporter, dexamethasone, overnight | activation, % at 9.1 µM | actives 1% (n = 370,000); in the data active = activation above about 7.8%;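 note: 0% = vehicle wells and 100% = reference activator wells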
PfM18AAP inh = PfM18AAP enzyme inhibition. recombinant PfM18AAP, H-Glu-NHMec fluorogenic cleavage. inhibition, % at 7.35 µM. actives 1.2% (n = 290,000). AID 1822;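 active = inhibition above the campaign mean inhibition over all tested compounds plus 3 SD, cut at about 28% in these data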;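 note: 0% = plate median of test compound wells and 100% = 2 mM ZnCl2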
Granule exo CP1 = lytic granule exocytosis inhibition | shares compounds with Granule exo inh | TALL-104 cells, LAMP-1 externalization, flow cytometry; stimulated with PMA plus thapsigargin | inhibition, % at 10 µM | actives 11% (n = 1,500); in the data active = inhibition above about 60%;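 note: 0% = stimulated vehicle wells and 100% = unstimulated wells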
An asterisk follows results filed as active.

COc1ccc(CN2CCCC(CO)(Cc3ccc(F)cc3)C2)c(OC)c1OC (stereo unspecified) was read as GASC-1 inh -1, ALR H2O2 inh -2, Granule exo inh 61*, beta cell repl 2, SMARCA2 act -4, PfM18AAP inh -5 and Granule exo CP1 -15.
`COc1cc2c(cc1O)C(Cc1ccc(O)cc1)[N+](C)([O-])CC2` (stereo unspecified) gave GASC-1 inh 16, ALR H2O2 inh 26, Granule exo inh 0, beta cell repl -3 and SMARCA2 act -1.
`COc1ccc(COc2ccc3ccc(=O)oc3c2)cc1` gave GASC-1 inh 2, Granule exo inh 86*, beta cell repl -2, SMARCA2 act 1, PfM18AAP inh 1 and Granule exo CP1 -14.
Nc1[nH][nH]c(=O)c1N=Nc1cccc(Cl)c1 was read as GASC-1 inh 8, ALR H2O2 inh 7, Granule exo inh -3, beta cell repl -2, SMARCA2 act 1 and PfM18AAP inh 21.
Screening CCCN(CC1CC1)c1c2c(nc3ncnn13)CCCC2 returned SMARCA2 act -5.
`FC(F)(F)Oc1ccc(Cn2ccc3ccc(-c4ccc5ccn(Cc6ccc(OC(F)(F)F)cc6)c5c4)cc32)cc1` gave SMARCA2 act -2.
Cc1ccc(Cl)cc1N1CCN(S(=O)(=O)c2cccc(S(=O)(=O)N3CCCC3)c2)CC1 was read as GASC-1 inh -3, ALR H2O2 inh -8, Granule exo inh 77*, beta cell repl -1, SMARCA2 act 1, PfM18AAP inh -15 and Granule exo CP1 -7.
`CSc1nc(NCCN(C)C)c2sc3nc(-c4ccco4)c4c(c3c2n1)CCC4` gave Granule exo inh 44 and SMARCA2 act 2.
CCOc1ccc(Cl)cc1CNCCCSc1nc(C)cc(C)n1 was read as GASC-1 inh -5, ALR H2O2 inh 3, Granule exo inh 87*, beta cell repl -5, SMARCA2 act 0, PfM18AAP inh -6 and Granule exo CP1 -3.
COc1ccccc1NC(=O)NNC(=O)c1ccc2ccccc2c1 was read as GASC-1 inh -3, ALR H2O2 inh 25, Granule exo inh -3, beta cell repl 0, SMARCA2 act -4 and PfM18AAP inh 4.
Screening CCOC(=O)c1c(N2CCN(c3ccccc3)CC2)cc(C)nc1C returned GASC-1 inh -5, ALR H2O2 inh 97*, Granule exo inh 62*, beta cell repl -1, SMARCA2 act 3, PfM18AAP inh 5 and Granule exo CP1 -14.
Screening COCCCN1C(=O)[C@H](CC(=O)N2CCC(c3ccccc3)CC2)[C@]2(C(=O)OC)CCCCC=C12 returned SMARCA2 act -4.
For Cc1cccn2c(=O)c3cc(C(=O)NCCc4ccccc4)c(=N)n(Cc4ccco4)c3nc12 the results were GASC-1 inh 34, ALR H2O2 inh 4, Granule exo inh 78*, beta cell repl 0, SMARCA2 act -3, PfM18AAP inh -5 and Granule exo CP1 42.
COC(=O)[C@]12C[C@H](CC(=O)N3CCC(c4ccccc4)CC3)C(=O)N(Cc3ccccc3)C1=C[C@H](C(C)(C)C)O[C@@H]2C was read as SMARCA2 act -3.
Screening O=C(C1=C[C@@H](c2coc3ccccc3c2=O)C[C@@H](OCCCCO)O1)N1CCOCC1 returned GASC-1 inh 2, ALR H2O2 inh 0, Granule exo inh 66*, beta cell repl -3, SMARCA2 act 2, PfM18AAP inh -12 and Granule exo CP1 -14.
Screening O=C(O)c1ccccc1SC1CC(=O)N(c2ccccc2)C1=O (stereo unspecified) returned GASC-1 inh 2, ALR H2O2 inh 6, Granule exo inh -1, beta cell repl 0, SMARCA2 act 1 and PfM18AAP inh -18.
For COc1cc(CNC(C)(C)CO)cc(Br)c1OCc1ccc(Cl)cc1Cl the results were GASC-1 inh -17, ALR H2O2 inh -22, Granule exo inh 79*, beta cell repl -7, SMARCA2 act -2, PfM18AAP inh 1 and Granule exo CP1 28.
